A short description of assay [1]: glutamate transport activators, MN-1 cells, MN-1 cell line (AID 1612).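 Further: tested at 1 µM final; 0% = mean of DMSO vehicle wells on each plate; positive means more glutamate uptake than control and negative means less.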 To be noted: MN-1 motor neuron cells, stronger effect = higher value.
Assay [2] is described as follows: 75Q-TubH aggregate inhibition, S. cerevisiae, yeast (AID 1616). To be noted: S. cerevisiae 75Q-TubH polyglutamine aggregation suppression; stronger effect = higher value.
Assay [3] is described as follows: compounds altering circadian rhythm period length – cell-based, LOPAC library, luminescence reporter (AID 2774).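 Further: values are relative to mean of DMSO wells on each plate.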 Particulars: circadian reporter cells, at 7 µM, actives lie on both sides.
Assay [4] in a line: P. berghei load reduction in hepatocytes – cell-based, HepG2, luciferase luminescence, HepG2 viability, primary screen (AID 624349; in the data active means parasite load remaining mostly below about 12%, no sharp cut-off; inactive means mostly above about 10%;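 further: 100% = mean of DMSO negative control wells on the same plate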). Particulars: P. berghei liver stage in HepG2, luciferase luminescence, concentration not given here; parasite load remaining: stronger effect = lower value; viability: measured here: HepG2 viability without parasites.
The subject of assay [5] is Hepatitis C virus NS3 helicase. Put plainly: blockers of NS3h binding to ssDNA – biochemical, fluorescence polarization, LOPAC1280 library, primary screen (AID 687035; in the data active means inhibition above about 37%). To be noted: Purified HCV NS3 helicase, Cy5-dT15 ssDNA binding fluorescence polarization; stronger effect = higher value; concentration not given here. Background: Fluorescence polarisation rises when a labelled molecule tumbles more slowly, as on binding a larger partner.

Assay [6] is described as follows: compounds altering Cy5-DNA-NS3h complex signal – biochemical, LOPAC1280, artefact control for HCV NS3 helicase inhibitor project (AID 687037). Particulars: Cy5-DNA-NS3h complex fluorescence interference counterscreen. (A counterscreen serves to expose hits that act by an unwanted route or on another target.)
Assay [7] can be described thus: Wnt pathway potentiators raising nuclear beta-catenin – imaging, WNT3A-conditioned medium, mouse C2C12, NPC library, primary screen (AID 1117326; in the data active means nuclear beta-catenin stimulation mostly above about 4.2%, no sharp cut-off; inactive means mostly below about 10%). To be noted: stronger effect = higher value.
Assay [8] is described as follows: compounds altering viability of human ES cells (AID 493140).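 Further: cells exposed to compounds for four days before counting.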 To be noted: human embryonic stem cell survival screen; stronger effect = higher value.

Several values for one entry are separate records, joined by “and”; a condition that tells them apart may be missing. Equal entries are not always repeated. Activity calls are given as the source filed them. Unless noted, how the calls were made is not given here.

The term viability denotes a read-out of living cells in per cent, often relative to untreated cells. What is called inhibition is the drop in the measured response relative to a control, in per cent.

In the case of `Clc1ccc(C(c2ccccc2Cl)C(Cl)Cl)cc1` (centres undefined), in assay [1], the glutamate uptake change was -9.79%. The same compound came in with an aggregation suppression score in assay [2] of -1.87. In addition, the period change in assay [3] is -0.13 h (inactive). Besides, in assay [4], the parasite load remaining is 2.27% (inactive) and the viability was found to be 80.1%. Further, in assay [5], the inhibition is -4% (inactive). Besides, in assay [6], the fluorescence ratio (interference) is 0.9 (inactive). Further, the nuclear beta-catenin stimulation in assay [7] (at 10 µM) was 4.5% (inactive). In addition, the nuclear beta-catenin stimulation in assay [7] (stimulation, at 2 µM) turned out to be 0.2%.
In the case of `C/C=C(/C(=C/C)c1ccc(O)cc1)c1ccc(O)cc1`, in assay [1], the glutamate uptake change is -21.7%. The same compound gave an aggregation suppression score in assay [2] of 0.184. Moreover, the survival in assay [8] is 5.92 (inactive). For the same compound, in assay [4], the parasite load remaining is 99.8% (inactive) and 85.1% (inactive) and 15.2% (inactive); the viability was 93.2% and 76.6% and 68.2%. Also, in assay [7] (at 10 µM), the nuclear beta-catenin stimulation was 20.4% (inactive). In addition, in assay [7] (stimulation, at 2 µM), the nuclear beta-catenin stimulation stood at 2.2%.
In the case of `NC(=NCCCCCCN=C(N)/N=C(\N)Nc1ccc(Cl)cc1)/N=C(\N)Nc1ccc(Cl)cc1`, the glutamate uptake change in assay [1] is -13.4%. The same compound showed an aggregation suppression score in assay [2] of 0.0711. In addition, in assay [8], the survival was 3.17 (inactive). The nuclear beta-catenin stimulation is -2.3% (active) in assay [7] (at 10 µM) and 45.4% in assay [7] (stimulation, at 2 µM).
With `CN(C)CCCN1c2ccccc2Sc2ccccc21`, the glutamate uptake change in assay [1] is 20.4%. The aggregation suppression score in assay [2] was found to be 1.03. Besides, the period change in assay [3] was -0.355 h (inactive). Besides, the survival in assay [8] is 1.08 (inactive). Further, in assay [4], the parasite load remaining is 72.2% (inactive) and 44.2% (inactive) and 20.3% (inactive); the viability was 85.1% and 62.8% and 90.9%. Besides, in assay [5], the inhibition was -9% (inactive). Further, in assay [6], the fluorescence ratio (interference) is 0.9 (inactive). Also, the nuclear beta-catenin stimulation in assay [7] (at 10 µM) is 2.1% (inactive). The nuclear beta-catenin stimulation in assay [7] (stimulation, at 2 µM) stood at 1.6%.
Consider `COc1ccc(CCN2CCC(Nc3nc4ccccc4n3Cc3ccc(F)cc3)CC2)cc1`, for which the glutamate uptake change in assay [1] is 31.2%. Besides, the aggregation suppression score in assay [2] worked out at 1.26. Moreover, the survival in assay [8] was 1.58 (inactive). Also, the nuclear beta-catenin stimulation is -1.3% (inactive) in assay [7] (at 10 µM) and 3.9% in assay [7] (stimulation, at 2 µM).
For the compound `CSc1ccc2c(c1)C(N1CCN(C)CC1)Cc1ccccc1S2` (centres undefined), the glutamate uptake change in assay [1] came out at 5.12%. Besides, the aggregation suppression score in assay [2] is 1.18. In addition, the period change in assay [3] is 0.085 h (inactive). The survival in assay [8] is 1.5 (inactive). Besides, in assay [4], the parasite load remaining was 74.1% (inactive) and 71.4% (inactive) and 63.7% (inactive); the viability is 72.2% and 69.9% and 104%. Also, the inhibition in assay [5] was -5% (inactive). Also, the fluorescence ratio (interference) in assay [6] was 0.9 (inactive). For the same compound, the nuclear beta-catenin stimulation in assay [7] (at 10 µM) was 61.9% (active). Moreover, in assay [7] (stimulation, at 2 µM), the nuclear beta-catenin stimulation was determined as 1.4%.
With `C=Cc1c(C)c2cc3[nH]c(cc4nc(cc5nc(cc1[nH]2)C(C)=C5CCC(=O)O)C(CCC(=O)O)=C4C)c(C)c3C=C`, in assay [1], the glutamate uptake change was determined as 5.14%. In assay [2], the aggregation suppression score is 0.995. For the same compound, in assay [3], the period change was -0.02 h (inactive). Also, in assay [4], the parasite load remaining is 108% (inactive). Also, the viability in assay [4] amounted to 65.3%. Besides, in assay [5], the inhibition is 140% (active). Besides, in assay [6], the fluorescence ratio (interference) was 2 (active). Moreover, the nuclear beta-catenin stimulation in assay [7] (at 10 µM) was -3.7% (inactive); in assay [7] (stimulation, at 2 µM), 0.1%.
As for `CN1CCN2c3ccccc3Cc3ccccc3C2C1` (centres undefined), the glutamate uptake change in assay [1] came to 12.1%. Besides, the aggregation suppression score in assay [2] is 1.3. For the same compound, the period change in assay [3] is 0.145 h (inactive). The survival in assay [8] is 11.2 (inactive). Further, in assay [4], the parasite load remaining is 78.7% (inactive) and 106% (inactive) and 104% (inactive). Moreover, the inhibition in assay [5] is -3% (inactive). Further, the fluorescence ratio (interference) in assay [6] was 0.9 (inactive). The nuclear beta-catenin stimulation is 0.3% (inactive) in assay [7] (at 10 µM) and -0.9% in assay [7] (stimulation, at 2 µM).
Regarding `Cc1cc(N)c2ccccc2[n+]1CCCCCCCCCC[n+]1c(C)cc(N)c2ccccc21`, the glutamate uptake change in assay [1] amounted to 12.9%. Moreover, the aggregation suppression score in assay [2] turned out to be 0.0487. Further, in assay [3], the period change is 0.12 h (inactive). Also, the survival in assay [8] was 0.167 (inactive). Also, in assay [4], the parasite load remaining was 4.91% (inactive) and -3.56% (inactive) and 27.5% (inactive); the viability was 97.2% and 73.1% and 69.2%. In addition, in assay [5], the inhibition is 2% (inactive). In assay [6], the fluorescence ratio (interference) is 0.9 (inactive). Also, the nuclear beta-catenin stimulation in assay [7] (at 10 µM) is 25% (inactive). The nuclear beta-catenin stimulation in assay [7] (stimulation, at 2 µM) was -0.1%.
